# Hit rate of the full screen: of about 310,000 compounds, about 14,000 (4.5%) showed an effect of 50% or more. Effects have a minus sign here. This excerpt belongs to a sample that is enriched for strong results.
# Molecular target: human ether-à-go-go-related gene (hERG) potassium channel (human, UniProt Q12809)
# Test: primary screen, population patch clamp on CHO cells stably expressing hERG; higher = less effect of the substance
# 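Note: peak tail current of the secondary pulse compared with the same well before compound.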
# Chain of human ether-à-go-go-related gene (hERG) potassium channel (Q12809 whole entry, looked up): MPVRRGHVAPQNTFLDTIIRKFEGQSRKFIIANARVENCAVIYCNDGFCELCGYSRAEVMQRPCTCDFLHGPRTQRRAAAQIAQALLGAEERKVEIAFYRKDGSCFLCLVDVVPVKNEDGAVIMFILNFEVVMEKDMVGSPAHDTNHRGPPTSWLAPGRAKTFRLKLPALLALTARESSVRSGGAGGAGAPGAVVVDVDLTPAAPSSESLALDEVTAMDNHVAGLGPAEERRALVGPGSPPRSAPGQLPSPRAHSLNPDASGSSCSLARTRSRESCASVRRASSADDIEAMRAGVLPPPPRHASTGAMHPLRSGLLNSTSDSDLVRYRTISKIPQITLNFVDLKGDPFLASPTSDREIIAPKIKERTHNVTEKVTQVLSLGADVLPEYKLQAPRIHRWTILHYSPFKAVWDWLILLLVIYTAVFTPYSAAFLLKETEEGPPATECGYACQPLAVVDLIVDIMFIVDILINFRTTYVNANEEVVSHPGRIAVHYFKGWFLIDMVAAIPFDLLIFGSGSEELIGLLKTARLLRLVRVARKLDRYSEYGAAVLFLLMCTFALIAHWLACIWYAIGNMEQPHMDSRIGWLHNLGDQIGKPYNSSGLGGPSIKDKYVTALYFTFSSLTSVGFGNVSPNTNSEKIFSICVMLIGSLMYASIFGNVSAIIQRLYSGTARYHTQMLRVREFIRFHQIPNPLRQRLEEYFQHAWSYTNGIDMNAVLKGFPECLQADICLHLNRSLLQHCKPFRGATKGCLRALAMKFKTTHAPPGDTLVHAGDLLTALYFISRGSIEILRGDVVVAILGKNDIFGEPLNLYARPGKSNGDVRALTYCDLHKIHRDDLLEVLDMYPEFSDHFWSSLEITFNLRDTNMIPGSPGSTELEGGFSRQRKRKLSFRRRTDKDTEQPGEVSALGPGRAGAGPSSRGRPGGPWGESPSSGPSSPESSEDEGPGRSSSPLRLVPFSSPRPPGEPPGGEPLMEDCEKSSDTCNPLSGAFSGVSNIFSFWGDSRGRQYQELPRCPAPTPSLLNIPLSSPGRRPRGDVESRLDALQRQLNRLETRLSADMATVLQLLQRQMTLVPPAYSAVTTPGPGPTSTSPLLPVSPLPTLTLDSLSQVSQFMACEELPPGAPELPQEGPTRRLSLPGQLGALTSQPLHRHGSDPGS
row,SMILES,"hERG current change (%, negative = inhibition) at 10uM [%]"
1,CC1=C(C)CC(C(=O)Nc2cccc(Cl)c2)C(C(=O)O)C1 (stereo not shown),9.8
2,CCCCN(C)CCC(=O)Nc1ccc(C)cc1.Cl,-14.8
3,COc1ccc(C(=O)N/C(=C\c2ccccc2)C(=O)N2CCOCC2)cc1,-8.27
4,C[C@H](NS(=O)(=O)c1ccc(Cl)c(Cl)c1)C(=O)OCc1cc(=O)n2cc(Br)ccc2n1,-63.4
5,COc1cccc(CNC(=O)CCC2CCCN(Cc3cc(Cl)ccc3O)C2)c1 (stereo not shown),-60.6
6,Cc1cccc(NC(=O)C2CCN(C(=O)c3ccc(Cl)cc3)CC2)n1,-51.5
7,O=C(NC1CCCC1)c1cccc(Cl)c1,29.8
8,Cc1cc(Cl)c(OCCCN2CCCCC2)c(Br)c1.O=C(O)C(=O)O,-68.1
9,Cc1ccc(C(=O)N/C(=C\c2cn(C)c3ccccc23)C(=O)NCCCN2CCOCC2)cc1,0.137
10,O=C(C1CCCN(c2ncnc3c2nc2n3CCCCC2)C1)N1CCN(c2ccc(F)cc2)CC1 (stereo not shown),-66.8
11,O=C(Nc1ccc(CN2CCOCC2)cc1)c1ccc(-c2ccc(Cl)cc2Cl)o1,-7.54
12,Cc1ccc(/C=N/Nc2nc(C(C)(C)C)cs2)o1.Cl,-22.5
13,Cc1[nH]c(C)c(S(=O)(=O)N2CCN(c3ccccc3)CC2)c1C(=O)N1CCCC1,-10.4
14,Cc1ccc(NC(=O)CSCC(=O)N2CCN(C(=O)c3ccco3)CC2)cc1,-21.6
15,C[C@H]1CN=C(Nc2ccccc2)N1CC1CCCCCC1,-24.5
16,CCC1CCC(N2CCN(c3ccc([N+](=O)[O-])cc3)CC2)CC1 (stereo not shown),-79.8
17,O=C(Nc1cccnc1)c1cc(-c2ccc(Br)cc2)nc2ccccc12,-2.53
18,CCCCn1c(=O)c(C(=O)OCC)c(O)c2ccccc21,2.18
19,COC(=O)c1cccc(-n2nnnc2SCC(=O)Nc2nc3c(s2)CCCC3)c1,-0.926
20,Cc1ccc(N(Cc2ccco2)C(=O)c2cccc(S(=O)(=O)N(C)C)c2)cc1,-21.5
21,CCOC(=O)C1=C(N)n2c(s/c(=C/c3ccco3)c2=O)=C(C(=O)OC)C1c1ccco1 (stereo not shown),-2.57

row,SMILES,"hERG current change (%, negative = inhibition) at 10uM [%]"
1,Cc1ccc(OCCCCN2CCc3ccccc3C2)c(C)c1.Cl,-34.1
2,CCCCCNCC(=O)Nc1cc(C(F)(F)F)ccc1OCCOC,-34.2
3,Cc1cc(=O)oc2cc(OCC(=O)NC3CCN(Cc4ccccc4)CC3)ccc12,-63.9
4,Cc1ccc(S(=O)(=O)NCc2ccc(C(=O)NCCCN3CCC(Cc4ccccc4)CC3)cc2)cc1,-80.6
5,O=C1CCC(C(=O)N2CCCC(C(=O)c3ccc4ccccc4c3)C2)=NN1 (stereo not shown),-8.31
6,Br.CC(C)CC1CC(C)(c2csc(NNC(=O)c3ccccc3)n2)OC1=O (stereo not shown),-74.5
7,COc1ccc(Cc2noc(CN(C)CCc3ccccc3)n2)cc1OC,7.3
8,CN(C)S(=O)(=O)c1ccc(F)c(C(=O)Nc2ccccc2C(=O)NC2CC2)c1,-38.7
9,Br.COc1ccc(C2=CSC3=NCCN23)cc1F,-13.9
10,O=C(c1ccc(-c2ccccc2Cl)o1)N1CCN(c2ccccc2O)CC1,8.64
11,Cc1c(C(=O)C(=O)N2CCN(Cc3ccc4c(c3)OCO4)CC2)c2ccccc2n1C,-8.7
12,C=CCNC(=O)/C(=C/c1cccc([N+](=O)[O-])c1)NC(=O)c1ccccc1,-31.2
13,COc1ccccc1C(C#N)N1N=C(C)CC1c1ccccc1 (stereo not shown),1.69
14,CC(=O)c1ccc(NC(=S)N(C)C2CCN(C)CC2)cc1,-4.16
15,Cc1ccnc(NC(=O)c2cccc(S(=O)(=O)NCc3ccccc3)c2)c1,-34.6
16,O=C(COC(=O)c1ccc([N+](=O)[O-])o1)Nc1cccc(S(=O)(=O)N2CCOCC2)c1,-19.4
17,CC(C)Cc1ccc(CN2CCCC(NC(=O)c3ccoc3)C2)cc1 (stereo not shown),-70.9
18,COc1ccc(CCNc2c3ccccc3nc3ccccc23)cc1OC.Cl,-69.7
19,CCCCn1c(O)c(C(CC)=NCCN2CCOCC2)c(=O)[nH]c1=O,-15.3
20,O=C(Nc1cccnc1)c1cc(F)c(F)cc1Cl,19.7
21,COc1ccc(CCN(C)Cc2ccc(OCc3ccccc3)c(OC)c2)cc1OC,-74.3

row,SMILES,"hERG current change (%, negative = inhibition) at 10uM [%]"
1,CS(=O)(=O)N(CC(=O)NCc1ccc(Cl)cc1)C1CCCCC1,-26.1
2,Cc1ccc(CNC(=O)c2ccc(C#CC(C)(C)O)s2)cc1,-3.51
3,CCOC(=O)Nc1ccc2c(c1)N(C(=O)OC)c1ccccc1CC2,-2.44
4,CN(CC(=O)N1CCN(c2ccccn2)CC1)S(=O)(=O)c1cccc2nsnc12,-23.6
5,O=C(Oc1cccc([N+](=O)[O-])c1)C1CCN(C(=O)c2ccc(F)cc2)CC1,-41
6,CN(Cc1ccco1)S(=O)(=O)c1nnc(NC(=O)c2ccccc2Cl)s1,15
7,CC(=O)N1CCN(C(=O)COc2ccc(N(C)S(=O)(=O)c3cccs3)cc2)CC1,-14.7
8,O=C(CSc1nnc(NC(=O)c2c(F)cccc2F)s1)NC1CC1,21.9
9,O=C(COC(=O)c1cc(-c2ccccc2Cl)nc2ccccc12)Nc1ncc(C(F)(F)F)cc1Cl,-10.9
10,COc1ccc(-c2nn(-c3ccccc3C)cc2CNCc2cccnc2)cc1F,-38.3
11,N#Cc1ccccc1Cn1c(-c2cscn2)nc2ccccc21,-7.78
12,Cn1cnc2c1c(=O)n(Cc1c(Cl)cccc1Cl)c(=O)n2C,-3.36
13,Cc1ccc(-c2nc(CS(=O)(=O)CC(=O)NCc3cccc(F)c3)c(C)o2)cc1,9.53
14,O=C(/C=C/c1ccc(NC(=O)c2ccccc2-c2ccccc2C(=O)O)cc1)c1ccccc1,25.7
15,CCOC(=O)CSc1nnc2n1C(C)(C)Cc1ccccc1-2,-4.66
16,CC1(C)Cc2nc3oc4c(NCc5ccccc5)ncnc4c3cc2CO1,-10.7
17,CSc1ccc(Cl)c(C(=O)N(C)CC(=O)Nc2ccc(N3CCOCC3)cc2)c1,-0.854
18,COc1ccc(NC(=S)N(CCCN2CCCC(C)C2)Cc2cccs2)cc1 (stereo not shown),-68.9
19,Cc1ccc(SCC(=O)Nc2ccc(N3CCOCC3)cc2)c(C)c1,10.5
20,COc1ccc(N2CCc3c(C)nc4c(OC)cc(OC)cc4c32)cc1,-75
21,CC(Sc1nnc(-c2ccncc2)n1C)C(=O)NCC1CCCO1 (stereo not shown),4.42

row,SMILES,"hERG current change (%, negative = inhibition) at 10uM [%]"
1,CCOC(=O)/C(C#N)=C/c1cccn1-c1ccc(Cl)cc1,2.73
2,Cn1c(=NC(=O)c2ccco2)sc2ccccc21,11.6
3,CCOC(=O)c1c(C)n(C)c2cc(Br)c(OC)cc12,15.6
4,CC(/C=C1\SC(=S)N(CCC(=O)Nc2cccc(C(=O)O)c2)C1=O)=C\c1ccccc1,10.9
5,CCC(C)Cn1c(C(C)O)nc2ccccc21 (stereo not shown),0.00748
6,CNC(=S)NC1CC2CCC(C1)N2Cc1ccccc1 (stereo not shown),-16.5
7,S=C(Nc1ccc(Cl)cc1)NC1CCN(Cc2ccccc2)CC1,-39.9
8,Cc1cc(C(F)F)n2ncc(C(=O)N3CCC(C(N)=O)CC3)c2n1,16.1
9,CN(CC(=O)Nc1ccccc1Cl)C(=O)Cn1cc(C(F)(F)F)cc(Cl)c1=O,-6.27
10,Cc1c(C(C)(C)O)[nH]c2ccc(C#N)cc12,26.4
11,Cc1ccc(C(=O)OCC(=O)Nc2cccc(S(=O)(=O)N3CCCCC3)c2)o1,6.02
12,CSc1ncc(Cl)c(C(=O)Nc2ccccc2C)n1,6.48
13,Cc1nn(CCCC(=O)N2CCc3ccccc3C2)c(=O)c2cc3sccc3n12,-75.5
14,CC(=O)O[C@H]1CC[C@@]2(C)[C@@H](CC[C@@H]3[C@@H]2CC[C@]2(C)[C@@H](C(C)(C)O)C[C@@H]32)C1,9.09
15,CCOC(=O)c1c(-c2ccccc2)nc2ccc(Cl)cn12,30
16,CCOC(=O)COc1ccc(C2CC(C)=NN2c2ccccc2)cc1 (stereo not shown),-0.31
17,O=C(NCc1ccc2c(c1)OCO2)C(=O)NCC(c1ccco1)N1CCN(c2ccccc2)CC1 (stereo not shown),16
18,COC(=O)/C(=C\Nc1ccc(Cl)cc1Cl)NC(=O)c1ccc(OC)cc1,5.27
19,Cn1cc(C(=O)N2CCCC(Nc3ccc(F)cc3)C2)c2ccccc21 (stereo not shown),-21.1
